According to the supplement of paper PMC6555819:

Assays:
Experiment in all cases: PBM binding z-score (relative to random genomic background probes); higher = stronger binding; sequences stand for … in GC…GCGATTGACAGCGTAGAATGAAGG
[1] = tested on: RARb homodimer (NR concentration 270 nM)
Outline: (§1)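 Scanned fluorescence from custom Agilent 4×180K protein-binding microarrays was regression-normalized. Binding z-scores use random background probes as reference. Ligand-free nuclear receptor dimers were incubated on the arrays for 1 h and detected with antibodies against each partner (one per run).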

[2] = tested on: RARg:RXRa (NR concentration 270 nM, RXRa partner concentration 90 nM)
Outline: as §1

[3] = tested on: RARg homodimer (NR concentration 270 nM)
Outline: as §1

[4] = tested on: RXRa DBDmut IVT, anti-RXR (DBD mutation: RXRa K156A/R161A, NR concentration 90 nM)
Outline: as §1

[5] = tested on: RXRa homodimer (NR concentration 180 nM)
Outline: as §1

[6] = tested on: THRa:RXRa (NR concentration 90 nM, RXRa partner concentration 90 nM)
Outline: as §1

[7] = tested on: THRa homodimer (NR concentration 90 nM)
Outline: as §1

[8] = tested on: VDR homodimer (NR concentration 270 nM)
Outline: as §1

Row | Sequence | PBM binding z-score [1] | PBM binding z-score [2] | PBM binding z-score [3] | PBM binding z-score [4] | PBM binding z-score [5] | PBM binding z-score [6] | PBM binding z-score [7] | PBM binding z-score [8]
1 | TGAATGAGGTTAAAGATTAGGGAACGTGGCGTCG | 0.481 | 1.91 | 1.29 | 1.09 | 2.89 | 2.37 | 0.417 | 0.533
2 | ATCGAAAGGTCGACGAGCTGAGTATACACCGTTT | 2.38 | 3.86 | 3.6 | 1.09 | 4.01 | 1.58 | -0.705 | 0.176
3 | CCAGACAGGTGAAAGGTAACTCGGTCTGGTACGC | 0.705 | 1.23 | 0.639 | -0.242 | 2.27 | 0.879 | 0.0486 | -0.126
4 | TCTATTAGTTGAAGGGCCACCGACGAGTCCGTTT | 0.971 | 0.277 | 0.128 | 1.69 | 0.47 | 0.074 | 0.396 | 1.35
5 | GCGACTGGGGCAATGCAGGTTACCATAAGGTTGG | 1.14 | 0.631 | 0.677 | -0.584 | 0.553 | 2.56 | -0.0652 | -0.0846
6 | GCGACTGGGGCATCAGCAGGTTACTATAACTTAA | 0.782 | 0.807 | 0.379 | 0.136 | 0.331 | 0.816 | 0.104 | 0.0737
7 | CCTTACGAGTCACTGACAGGTTATAGCATTTGGA | 1.23 | 1.22 | 0.808 | 0.998 | 0.893 | 0.852 | 0.813 | 0.964
8 | TCTCGGAGGACACGAAAGGTCAGCGCTCGACATC | 4.96 | 5.25 | 6.15 | 1.39 | 4.52 | 3.89 | 1.76 | 1.13
9 | GCTATTAGTTGAAACGGCAACCGAATGATTCTCG | -0.548 | -0.122 | -0.103 | 0.644 | -0.226 | -0.488 | -0.463 | -0.198
10 | CGACCGAGGGCATGAGTTGATAGCAAATGCCGAT | 0.812 | 1.35 | 1.89 | 1.81 | 0.547 | 1.01 | -0.126 | 1.48
11 | CCTTACGGGTCCAGGTTATAGCACGGGTGGTACG | 0.293 | -0.0416 | 0.158 | -0.824 | 0.106 | 0.171 | 0.291 | 0.862
12 | ACTATTAGTTGAGACGAGGGCAACCGCTAGGTTG | 1.35 | 0.408 | 0.507 | 0.704 | 0.516 | 2.66 | 0.222 | 0.863
13 | CGTTAAAGTTCAACTAAGGTAACGTAAAGCACGC | 4.09 | 5.55 | 6.33 | 4.8 | 4.25 | 5.26 | 1.68 | 3.94
14 | GCTAGCAGGCCAGTTGGGTCACTCAATGACGGGC | 1.76 | 0.797 | 0.963 | -1.01 | 0.522 | 1.45 | 0.0151 | -0.361
15 | CGTCCAAGGTTAAAGGTCAGTGAAGAGATGACGG | 4.52 | 6.38 | 5.4 | 2.09 | 8.31 | 3.84 | 0.929 | 1.46
16 | CGTCAAAGTTCAAGGTAACGTTACAGAAAGCAGC | 4 | 5.44 | 6.2 | 4.52 | 4.96 | 2.94 | 1.13 | 3.32
17 | TGAATGAGGTTAAAGATCAGGTAACGTGGCGTCG | 0.893 | 2.55 | 1.38 | 0.98 | 3.9 | 3.29 | 1.42 | 0.674
18 | TCTATTAGTTGATTAGGGCAACCTAAACAGCGGA | 0.947 | 0.824 | 0.799 | 0.995 | 0.669 | 0.862 | 0.4 | 0.145
19 | AGAATGAAGTTACCAAAGATCAGGGAAACGCTTG | -0.995 | 0.125 | 0.206 | -0.628 | 0.402 | -0.228 | -1.02 | -0.257
20 | CCTAGTTGGTCAGGAGATCACACACCGGATATGA | 0.781 | 0.628 | 1.01 | 0.108 | 0.347 | -0.184 | 0.385 | 0.435
21 | AGAATGAGGTTATACGTACATCAGGGAAGAAAGT | 0.803 | 1.95 | 1.32 | 1.73 | 2.32 | 2.13 | 0.372 | 1.22
22 | AGAATGAGGTTTCCAAAGATCAGGGAAACGCTTG | -0.579 | -0.0652 | -0.103 | -0.247 | 0.124 | -0.118 | -0.311 | -0.385
23 | ATCTCTAGGTAAGACTCAGTTCAGTGTAGAACGC | 0.758 | 0.266 | 0.408 | 0.967 | 0.133 | 0.88 | 0.909 | 1.39
24 | TCAGCTAGGTCAGTTGGTCAGCTAACGAGCTGCC | 2.61 | 2.79 | 3.45 | 0.986 | 0.749 | 0.928 | -0.339 | -0.91
25 | CCTAGTTGGTCAGGGTCACACACGCTATAGGTAC | 3.88 | 4.11 | 3.38 | 1.6 | 4.93 | 3.63 | 2.49 | 2.69
26 | ATCTCTAGGTAACACGTTCAGTGAAAGAGAGGAC | 0.49 | 0.475 | 0.586 | -0.0545 | 0.391 | 0.954 | 0.748 | 0.453
27 | ATATGTAGGCTATCGGGTCATTCAGTTTGCGCAT | 2.23 | 2.01 | 1.52 | 1.1 | 2.08 | 2.91 | 1.79 | 3.16
28 | ATCTCTAGGTAAGACTCAGCTCAGTGAAGAACGC | 0.128 | -0.176 | 0.0732 | 0.0476 | -0.204 | 0.124 | 0.524 | 0.3
